BaF3 tox = reduces parental Ba/F3 cell viability, JAK2V617F counter-screen; CellTiter-Glo ATP luminescence; 220,000 compounds, 1.1% hits; inhibition, % at 5.6 µM; AID 1486;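 active = inhibition above a per-campaign cutoff, the mean inhibition of all tested compounds plus 3 SD, cut at about 27% in these data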;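 also: 0% = DMSO wells and 100% = JAK Inhibitor I control wells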
IEC-6 tox = kills IEC-6 intestinal cells in KLF5 counter-screen; 290,000 compounds, 0.78% hits; IEC-6 cytotoxicity, luminescence viability; inhibition, % at 5 µM; AID 1825; in the data active = inhibition above about 22%;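 also: 0% = plate median of test compound wells and 100% = cytotoxic reference compound wells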
APP 5UTR inh = APP translation inhibition; SH-SY5Y APP 5'UTR-luciferase reporter, luminescence; inhibition, % at 2 µM; 190,000 compounds, 0.82% hits; AID 1285;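 active = inhibition above a set limit, derived from the sample mean plus 3 SD, cut at about 45% in these data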
KLF5 inh = inhibitors of KLF5 expression; DLD-1 KLF5 promoter-luciferase reporter, luminescence; inhibition, % at 5 µM; AID 1700; 290,000 compounds, 0.23% hits;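 active = inhibition above a per-plate limit of that plate's mean compound inhibition plus 3 SD, cut at about 60% in these data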;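 also: 0% = DMSO wells and 100% = LY294002 at 200 µM; higher means less KLF5 promoter-driven luciferase light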
Ba/F3 V617F tox = loss of viability in JAK2V617F-driven Ba/F3 cells; Ba/F3 EpoR-JAK2V617F viability, ATP luminescence; inhibition, % at 5.6 µM; 220,000 compounds, 1.1% hits; AID 1446;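 active = inhibition above the campaign mean plus 3 SD over all tested compounds, cut at about 24% in these data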;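 also: cytokine-independent growth of Ba/F3 cells driven by EpoR plus mutant JAK2; 0% = DMSO-treated cells and 100% = JAK inhibitor I control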
aSyn 5UTR inh = 5' untranslated region of α-synuclein, MLPCN primary screen. alpha-synuclein 5'UTR reporter, inhibitor activity. inhibition, % (tested at 7.5 µM). 300,000 compounds, 0.82% hits. AID 1813; in the data active = inhibition above about 60%;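 also: H4 neuroglioblastoma cells stably carrying SNCA 5'UTR luciferase fusion; 0% = DMSO wells and 100% = positive control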
Numbers without * were called inactive; · = no result given. Rows were chosen to be rich in hits. Some 2.1% of all compounds tested hit in one or more screens of this group.

SMILES	BaF3 tox	IEC-6 tox	APP 5UTR inh	KLF5 inh	Ba/F3 V617F tox	aSyn 5UTR inh
O=C(N/C(=C\c1ccc(F)cc1)C(=O)N1CCOCC1)c1ccccc1	·	-7.4	·	-1.8	·	2.3
CCN1/C(=C/c2ccc3ccccc3[n+]2CCCS(=O)(=O)[O-])C=Cc2cc(C)ccc21	·	6.2	·	-8.7	·	35.5
c1c2c(cc3sc(N4CCOCC4)nc13)OCCO2	7.3	9.3	-81.2	8.6	9.2	94.2*
CC(C)(C)c1nnc(N/N=C/c2ccccc2)n(N)c1=O	6.5	-13.8	-8.5	-0.3	-1.8	-34.2
CC(C)CNc1nc(N)c([N+](=O)[O-])c(NCc2ccccc2)n1	·	-2.8	·	-26.5	·	77.0*
CC(C)(C)C(=O)NC1CC2CCCC(C1)N2C(=O)Nc1ccccc1 (centres undefined)	·	5.4	·	17.3	·	0.2
COc1ccc(-c2c[n+]3c(n2-c2ccccc2)CCCCC3)cc1	64.0*	17.2	-1.3	6.1	76.2*	-8.8
CS(=O)(=O)Nc1cccc(-c2cnc3ccccc3n2)c1	·	-2.7	·	-125.4	·	-153.0
CNC(=O)C(Sc1ccccc1)c1ccccc1 (centres undefined)	3.5	-0.2	48.9*	-9.2	2.1	-13.1
COc1ccccc1NC(=S)N(Cc1ccco1)Cc1cc2cc(C)c(C)cc2[nH]c1=O	6.9	2.7	92.3*	-4.9	9.3	91.0*
Cn1c(=O)[nH]c(=O)c2c1[nH]c(=S)n2Cc1ccc(Cl)cc1	·	0.0	·	-4.9	·	2.3
COc1cccc(/C=N/NC(=O)CSc2nnc(C)n2-c2ccccc2)c1O	-3.0	3.0	-9.1	23.9	-0.4	38.3
Cc1ccccc1OCCn1cnc2cc([N+](=O)[O-])ccc2c1=O	8.0	-6.6	-15.9	-21.3	-0.3	-12.1
C=CC[n+]1ccc(/C=C2\C=Cc3cc(C)ccc3N2CC)c2ccccc21	84.6*	38.9*	27.3	3.5	99.8*	·
Cc1cc2cc(CN(Cc3ccco3)S(=O)(=O)c3c(C)ccc4nsnc34)c(=O)[nH]c2cc1C	4.8	-0.9	3.5	-13.4	-1.3	88.9*
O=c1c2c(nc3c(-c4cccc(Br)c4)c[nH]n13)CCCC2	-1.3	-6.9	-13.0	-42.6	-3.1	68.7*
CC(C)CN(C(=O)C1CSC2(C)CCC(=O)N12)c1c(N)n(Cc2ccccc2)c(=O)[nH]c1=O (centres undefined)	·	-1.2	·	-19.5	·	-6.6
Cc1ccccc1NS(=O)(=O)c1ccc2oc(=O)ccc2c1	·	-3.3	·	-28.4	·	7.1
CCOC(=O)C1CCCN(C(=O)C2CCN(S(=O)(=O)c3c(C)noc3/C=C/c3ccccc3F)CC2)C1 (centres undefined)	·	1.3	·	-7.8	·	9.7
CCn1c(=O)n(CC)c2cc(N3CCCC3)c(NC(=O)c3cc(Cl)ccc3OC)cc21	·	2.1	·	-8.1	·	-3.8
CCC(C)NC(=O)CSc1nc2c(sc(=S)n2Cc2ccco2)c(=O)n1-c1ccccc1 (centres undefined)	4.7	3.5	67.8*	-8.9	4.5	7.7
CCOC(=O)C(=CNc1cc(C)ccc1-n1cccc1)C(=O)OCC	-2.2	-0.7	·	-19.4	3.0	-28.1
O=C(CCN1C(=O)[C@@H]2Cc3ccccc3CN2C1=O)N[C@@H](Cc1ccccc1)C(=O)O	·	5.8	·	-19.2	·	18.1
CC(C)NC(=S)NNc1ncnc2sc3c(c12)CC(C)(C)OC3	·	·	·	·	·	30.6
O=C(Nc1nccs1)c1cn2ccccc2n1	6.3	6.6	·	-30.8	6.5	64.7*
SMILES	BaF3 tox	IEC-6 tox	APP 5UTR inh	KLF5 inh	Ba/F3 V617F tox	aSyn 5UTR inh
Cn1cc(C(=O)c2ccc(Cl)cc2)cc1-c1nc2ccccc2n1C	47.4*	1.5	·	-11.4	-2.3	11.1
Cc1ccc(CC(=O)Nc2ccncc2)cc1	41.7*	1.6	11.3	-12.3	35.7*	-31.3
COc1cnc(-c2ccccn2)nc1N(C)c1ccccc1	·	15.1	·	-42.5	·	88.6*
CSc1nc(-c2ccccc2)nc(NC(=O)C(C)C)c1C(C)=O	3.2	2.1	54.0*	-35.4	-3.9	9.0
Cc1cc(C(=O)CSc2nc3ccccc3[nH]2)c(C)n1CC1CCCO1 (centres undefined)	40.3*	3.8	-188.6	-65.9	16.9	36.0
COc1ccc(C2C3=C(Nc4ncnn42)c2ccccc2CCC3)cc1 (centres undefined)	-1.3	1.5	10.4	-12.8	-2.3	26.7
O=[N+]([O-])c1nn(-c2ccccc2)n(O)c1=NC1CCN(Cc2ccccc2)CC1	10.9	5.8	5.5	-9.8	0.8	76.4*
O=C(c1ccncc1)N(Cc1cc2ccccc2[nH]c1=O)C1CCCCC1	28.7*	7.7	12.4	22.0	40.5*	29.2
CC(C)Oc1ccc(CCN=C(N)N=C(N)N)cc1Cl	35.8*	0.7	-12.2	12.5	5.5	7.8
COc1cc(/C=C/c2nc3ccccc3c(=O)[nH]2)ccc1OC(F)F	·	-1.1	·	-127.4	·	-195.0
Cc1ccc(C(=O)OCC(=O)Nc2c(Cl)cc(S(N)(=O)=O)cc2Cl)o1	-2.4	1.1	·	-36.5	-0.9	10.7
CCc1ccc(C(=O)COC(=O)c2cncc(Br)c2)cc1	7.9	-2.5	21.9	3.8	1.1	19.9
O=[N+]([O-])c1cc(Cl)cc(/C=N\Nc2ccccn2)c1O	-2.4	-3.1	8.6	-14.6	-2.2	89.9*
CSc1cccc(NC(=O)c2nnn(CC(=O)Nc3cc(C)cc(C)c3)c2N)c1	·	-1.4	·	3.6	·	24.9
Cc1cc(O)c(C)c(O)c1/C=N/NC(=O)c1cccnc1	·	12.9	·	22.2	·	68.5*
C/C(=N/NC(=O)c1ccc(C(C)(C)C)cc1)c1ccccn1	·	·	·	·	·	57.4
CC(C)CCN(C(=O)C1CSC2(C)CCC(=O)N12)c1c(N)n(Cc2ccccc2)c(=O)[nH]c1=O (centres undefined)	·	·	·	·	·	5.3
NC(=S)N/N=C/c1ccccc1OCCSc1ccc(Cl)cc1	44.0*	-0.5	-35.6	-21.6	44.5*	2.0
O=C(Oc1nsnc1N1CCOCC1)c1ccccc1	5.6	2.2	53.3*	-13.1	1.0	-8.3
CC(C)(C)c1ccc(NC(=O)c2c(F)cccc2Cl)cc1	-5.4	19.1	·	-15.8	5.0	-101.1
COCCn1c(SCC(=O)/C=C2\N(C)c3ccccc3C2(C)C)nnc1-c1ccncc1	33.8*	-0.6	4.5	-5.2	31.9*	6.4
O=S1(=O)NC(=NCCc2ccccn2)c2ccccc21	10.1	-4.3	4.8	-17.2	1.5	2.8
CCC(C)N(C(=O)CSc1nnc(C)n1C)C1CCS(=O)(=O)C1 (centres undefined)	·	·	·	·	·	-3.7
CC(=O)OCc1nc2sc(C)c(C)c2c(=O)[nH]1	-0.7	1.8	59.0*	-26.2	-3.9	-1.3
COc1ccc(NC(=O)/C(C#N)=C/c2ncc([N+](=O)[O-])n2C)c(OC)c1	-5.5	7.8	·	-25.0	-0.3	1.2
SMILES	BaF3 tox	IEC-6 tox	APP 5UTR inh	KLF5 inh	Ba/F3 V617F tox	aSyn 5UTR inh
COc1ccc(NC(=O)c2oc3ccccc3c2NC(=O)c2ccco2)cc1	35.2*	-4.7	6.3	-19.1	-2.2	23.7
CC(=O)c1ccc(NC(=O)C(C)Sc2nnc(C3CCCCC3)o2)cc1 (centres undefined)	·	4.2	·	-39.6	·	-127.9
CCOCCCN(C(=O)Cn1nnc(-c2ccc(OC)c(OC)c2)n1)C(C(=O)NCC1CCCO1)c1ccc(F)cc1 (centres undefined)	·	-14.0	·	4.2	·	20.8
CC(=O)Nc1ccc(S(=O)(=O)NC2=C(N3CCN(C)CC3)C(=O)c3ccccc3C2=O)cc1	·	5.2	·	-22.1	·	70.6*
COc1cccc(/C=C2\SC(=S)N(CCC(=O)NC3C=CS(=O)(=O)C3)C2=O)c1 (centres undefined)	·	-2.1	·	-31.8	·	-29.3
CC(NS(=O)(=O)c1cccc(S(=O)(=O)c2ccccc2)c1)C(=O)O (centres undefined)	30.9*	-4.4	-6.6	-11.1	-1.4	18.3
